According to ChEMBL document CHEMBL3988442, “University of Dundee, Small-Polar-MMV Screening Library” (2021):
The campaign covered roughly 48,000 compounds. About 13,000 (27%) showed an effect of 50% or more. This is one part of the list.

System: Wolbachia pipientis
Test: Anti-Wolbachia Cell-Based Screen
Type: functional
Set-up: scale not given: in the data most compounds retested in dose-response had high values
Settings: 5 µM

Row | Structure (SMILES) | Percent Effect
1 | CCOc1ncccc1Cn1cc(-c2nccn2C)nn1 | -13.21%
2 | COc1ccc2[nH]cc(CCNC(=O)C3CCCN(C(C)=O)C3)c2c1 (configuration not stated) | 94.67%
3 | Cc1ccsc1C(=O)N1CCc2ncc(CN3CCCC3)n2CC1.O=C(O)C(F)(F)F | -31.81%
4 | COc1ccc(CN2CCc3nnc(COCCN(C)C)n3CC2)cc1.O=C(O)C(F)(F)F.O=C(O)C(F)(F)F | 131%
5 | Cc1nnc([C@@]23CCO[C@@H]2CCN(Cc2cccc4ccccc24)C3)o1 | 98.73%
6 | Cc1cc(N2CCN(C3CCOCC3)CC(C(=O)N(C)C)C2)ncn1 (configuration not stated) | 98.55%
7 | COc1ccc(CN[C@@H]2CO[C@H](CNC(=O)NC(C)C)[C@H]2O)cc1 | 1.543%
8 | CNC(=O)c1cc(NC(=O)NCC2CCS(=O)(=O)C2)ccc1OC (configuration not stated) | -3.737%
9 | CCOCCC(=O)N(C)CC1Cc2ccccc2CN1C (configuration not stated) | 13.82%
10 | CC1CN(C)CCN1C(=O)c1ccn(-c2ccccc2Cl)n1 (configuration not stated) | 97.32%
11 | COC(=O)C(c1cc(F)ccc1F)N(C)C(=O)c1ccnc(C)n1 (configuration not stated) | 4.378%
12 | O=C(C1CCOCC1)N1CCc2ncnc(-c3ccc(F)cc3)c2CC1 | -7.65%
13 | Cc1cccc(C(=O)NCC2CCS(=O)(=O)C2)n1 (configuration not stated) | 20.7%
14 | CC(C)NC(=O)C1Cc2nc(-c3ccsc3)sc2N1CC1CC1 (configuration not stated) | 78.87%
15 | CCS(=O)(=O)N1CCc2cc(C(=O)NC)c(NCC(C)C)nc2CC1 | -9.983%
16 | CC(=O)N1CCN(C(=O)C(C)n2cncn2)CC1 (configuration not stated) | 5.614%
17 | COc1ccnc(N2CCN(C(=O)Cc3ccn(C(C)C)n3)CC2)n1 | 115.4%
18 | CNS(=O)(=O)Cc1ccc(CNC(=O)Nc2cccnc2)cc1 | -4.432%
19 | Cc1ncsc1C(=O)N1CCc2nnc(C3CCCCN3C)n2CC1 (configuration not stated) | 103.3%
20 | CN(C(=O)Cc1coc(-c2ccccc2)n1)C1(C#N)CCC1 | 4.147%
21 | CC(CCn1cccn1)Nc1ccc(-c2nccn2C)nn1 (configuration not stated) | -7.65%
22 | CCN(CC)C(=O)[C@@H]1C[C@H](NC(=O)c2cccn2C(C)C)CN1C | 0.9655%
23 | O=C(NCC1CC(=O)N(CCc2ccccc2)C1)c1ccon1 (configuration not stated) | 4.92%
24 | Cl.Clc1cccc(N[C@H]2CCCN[C@H]2Cc2ccccc2)c1 | 152.2%
25 | Cc1ccc([C@@H]2CN(C(=O)c3cc(C)n[nH]3)C[C@H]2NC(=O)C2CC2)cc1 | 4.814%

Row | Structure (SMILES) | Percent Effect
26 | Cc1nc(N(C)C)ncc1C(=O)NCCc1csc(-c2ccncc2)n1 | 10.36%
27 | COCCN(Cc1ccc(C)o1)C(=O)Nc1nnc2ccccn12 | -21.85%
28 | COc1cc(N2CCC3(CC2)CCN(c2cccnc2)C3=O)ncn1.O=C(O)C(F)(F)F | -8.044%
29 | COc1ccc(CN(CCC#N)CCN2CCOCC2)c(OC)c1 | 118.6%
30 | CCc1csc(C2CCCN(C(=O)C3=NN(CC)C(=O)CC3)C2)n1 (configuration not stated) | 7.447%
31 | Cc1cccc(C2(CNC(=O)CCNS(C)(=O)=O)CCCC2)c1 | 4.767%
32 | COCC1CC2(CCNCC2)CN1Cc1csc(C)n1.O=C(O)C(F)(F)F.O=C(O)C(F)(F)F (configuration not stated) | -1.413%
33 | O=S1(=O)C[C@@H]2[C@H](C1)N(Cc1cccc(O)c1)CCN2CC1CC1 | -9.844%
34 | COc1cc(CN(C)C(=O)NCCC2CCCO2)ccc1SC (configuration not stated) | -4.598%
35 | O=C(CN1CCCCCC1)N1CCc2nnc(C3CCCNC3)n2CC1 (configuration not stated) | 109%
36 | CC(c1ccon1)N(C)S(=O)(=O)NCc1ccccc1 (configuration not stated) | 110%
37 | CCOc1ccccc1C(=O)N1CC(=O)N(C2CCC2)CC(O)C1 (configuration not stated) | 90.13%
38 | CCn1c(Nc2ccccc2OC)nc2c(C)nn(C)c2c1=O | 5.481%
39 | CCOC(=O)C1CCN(C(=O)CN2CCCC2c2ccsc2)CC1 (configuration not stated) | 0.9272%
40 | CC(C)N1CCc2[nH]nc(C(=O)N3CCCC3C)c2C1 (configuration not stated) | -13.09%
41 | O=C(CSc1nncs1)N1CCN(Cc2ccc(Cl)cc2)CC1 | -10.59%
42 | CCC(NC(=O)c1cc(CC(C)C)nn1C)c1cccc(C)n1 (configuration not stated) | -23.09%
43 | O=C(c1ccc2cccc(F)c2n1)N1CCN(CCn2cncn2)CC1 | -17.81%
44 | CN(Cc1cc(-c2ccccc2)no1)CC1CCCN1c1cccnn1 (configuration not stated) | 1.009%
45 | COc1cc(CN2CCCCCC2c2cccs2)cc(OC)c1OC (configuration not stated) | 88.88%
46 | O=C(Nc1nccs1)N1CCCC(N2CCNC2=O)C1 (configuration not stated) | -14.98%
47 | CCn1nc(C)c(CNC(=O)NCC(C)(O)c2ccsc2)c1C (configuration not stated) | -9.413%
48 | Cc1nc(CN2CCCCC2Cn2cccn2)nc2ccccc12 (configuration not stated) | -7.431%
49 | c1csc(N2CCCN(Cc3nc(C4CC4)no3)CC2)n1 | -5.415%
50 | COCCCNC(=O)Nc1ccc(OCc2noc(C3CC3)n2)cc1 | 4.086%

Row | Structure (SMILES) | Percent Effect
51 | CCN(Cc1ccncc1)C(=O)c1cn(CCC2CCCCC2)nn1 | 4.586%
52 | Cc1occc1C(=O)NCC(=O)N(C)CCCOc1ccc(F)cc1 | -0.7534%
53 | CN(C)C(=O)C1(CCCc2ccncc2)CCCN1 (configuration not stated) | -8.359%
54 | c1cncc(-c2cccc(-c3ccn(CCN4CCCCC4)n3)c2)c1 | 18.24%
55 | Cc1nn(C)c(N2CCOCC2)c1CNCc1ccnc(N(C)C)c1 | -0.1268%
56 | COc1ccnc(N(C)Cc2ccccc2O)n1 | -0.8473%
57 | CCS(=O)(=O)N1CCC2(CC1)COC(COc1cccnc1)C2.O=C(O)C(F)(F)F (configuration not stated) | 0.5823%
58 | CCCN1CCC(c2nc3ccc(NCc4ccccc4)cn3n2)CC1.O=C(O)C(F)(F)F.O=C(O)C(F)(F)F | -22.92%
59 | c1cnnc(N2CCCC(NCc3nc(-c4ccsc4)no3)C2)c1 (configuration not stated) | -5.717%
60 | Cn1ccnc1CN1CCN(Cc2ccccc2)[C@@H]2CS(=O)(=O)C[C@@H]21 | 89.31%
61 | Cc1csc(C(C)(C)NCC(=O)N(C)Cc2ccc(C)o2)n1 | 102.3%
62 | CC(C)C(=O)N1CCN(S(C)(=O)=O)CC2(CC(=O)N(C)C2)C1 (configuration not stated) | 4.406%
63 | Cc1nccn1-c1ccc(CNS(=O)(=O)N2CCC(C)CC2)cn1 | 2.013%
64 | COc1ccc(CN2CCCCC2CNC(=O)OC(C)(C)C)cc1F (configuration not stated) | 23.02%
65 | Nc1nccc(C2CCN(c3cnccn3)C2)n1 (configuration not stated) | 100.6%
66 | O=C(CCCn1cncn1)N1CCCCC1c1nccs1 (configuration not stated) | -0.08053%
67 | CCNC(=O)C1CCCN(c2ccc(C#N)cc2C(F)(F)F)C1 (configuration not stated) | -8.319%
68 | CCc1[nH]c2ccc(CNc3cncc(C(=O)N(C)C)n3)cc2c1C | 5.05%
69 | Cc1cccc(Oc2nccnc2C2CCN(C(=O)C(C)(C)N)CC2)c1 | 110.7%
70 | O=C(CCNC(=O)c1ccoc1)Nc1c(F)cccc1F | -2.292%
71 | CCOCC(=O)N1CCC2(CC1)COCCN2CCOC.O=C(O)C(F)(F)F | 1.249%
72 | COc1ccnc(N2CCN(C(=O)Cc3ccsc3)CC2)n1 | 128.2%
73 | Cc1n[nH]c(C)c1CNC(=O)NC1CCCCC1 | -5.785%
74 | NC1(CNC(=O)c2cc3ccccc3[nH]2)CCCC1 | 106.9%
75 | CC(C)CCN1CC2(CCN(C3CCCOC3)CC2)OC1=O (configuration not stated) | 10.38%

Row | Structure (SMILES) | Percent Effect
76 | COc1ccc(OCc2nc(C(=O)N3C[C@H](O)[C@@H](N(C)C)C3)co2)cc1 | -35.76%
77 | CN(Cc1nccn1CC(F)(F)F)C(=O)c1cccc(N(C)C)c1 | 107.5%
78 | Cc1ccccc1[C@@H]1CN(C(=O)c2ccc3[nH]nnc3c2)C[C@H]1C(=O)O | 1.706%
79 | CCN(CC)C(=O)c1nc2c(s1)CCN(C(=O)Nc1ccccc1)CC2 | 97.77%
80 | CCOC(=O)N1CCN(C(=O)c2ccc3ccn(C)c3c2)CC1 | 0.8286%
81 | N#Cc1ccc(CN2CCCN(CCCn3cncn3)CC2)cc1 | -13.2%
82 | COC(C)c1cccc(NC(=O)N(CCC#N)Cc2ccccn2)c1 (configuration not stated) | 1.571%
83 | O=C(NC1CC1)[C@@H]1C[C@@H]2CCN(Cc3ccccc3)C[C@@H]2O1.O=C(O)C(F)(F)F | -0.7056%
84 | CC(C)c1cc(C2CCCN2C(=O)CN2C(=O)OC(C)(C)C2=O)no1 (configuration not stated) | 116.9%
85 | CS(=O)(=O)N1CCC(c2nnc(CN3CCCC3)n2C2CC2)CC1 | -12.66%
86 | CC(C)CN(c1cn[nH]c1)S(=O)(=O)c1cccc(C#N)c1 | -11.66%
87 | CCc1[nH]c2c(CNC(=O)C3CCN(C)C3)cc(C)cc2c1C (configuration not stated) | -4.959%
88 | Cc1cc(Nc2nc(C)cs2)nc(C2CCCCN2CCO)n1 (configuration not stated) | -3.809%
89 | Nc1no[n+]([O-])c1C(=O)NCc1cccnc1 | 115%
90 | CCc1ccccc1OCCN1CCC(NS(C)(=O)=O)CC1 | 2.392%
91 | Cc1csc(N(C)C(=O)C2CC(=O)N(CCc3ccccc3)C2)n1 (configuration not stated) | 4.812%
92 | O=C(Cn1cc(NC(=O)c2ccc(F)cc2F)cn1)NC1CCCC1 | 5.692%
93 | COc1c(C)cnc(CSc2nnc(C)s2)c1C | 6.724%
94 | N#CCCCOc1cccc(CN2CCCC2c2ccc[nH]2)c1 (configuration not stated) | -9.513%
95 | Cn1ccc(C(=O)NC2CCC23CCN(C(=O)c2cnccn2)CC3)c1 (configuration not stated) | 13.19%
96 | CN(c1nc(Cn2cc(Br)ccc2=O)cs1)C1CC1 | -13.88%
97 | O=C(Nc1cc(C(F)(F)F)c[nH]c1=O)c1ccco1 | -1.817%
